From PubChem
PGC1a acetyl inh: modulators of PGC1a acetylation. actives 0.17% (n = 350,000). inhibition, % at 15.6 µM. U2OS PGC1a acetylation, AlphaScreen anti-acetyl-lysine; with virally co-expressed GCN5 acetyltransferase;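 active = every replicate shows inhibition of at least 40%; inconclusive = mean inhibition at least 40% but some replicate below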
CaV13 FRET inh: Primary screen for inhibitors of IQ motif and Ca2+-dependent inactivation inhibitor domain binding in CACNA1D, Förster resonance energy transfer in living cells, … | HEK cells, CFP/YFP FRET ICDI-IQ, plate reader, 10 min; percent FRET-ratio fall versus neutral wells | inhibition, % at 12.3 µM | actives 0.098% (n = 340,000) | AID 743397;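 active = mean replicate inhibition of at least 30% and at least 1% of replicates passing that level; inconclusive = only one of the two criteria is met; inactive = neither criterion is met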
Ecoli rRNA inh: inhibitors of bacterial rRNA selective over humanized ribosomes. GFP signal change (wild-type ribosome), % (no concentration beside the values). actives 1.6% (n = 350,000). E. coli WT GFP vs humanized-ribosome RFP mutants, fluorescence, 24 h; active compounds read low; DMSO median 0, no signal -100;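 active = significant combined selectivity score with lowered wild-type GFP, culture density cut under 30%, mutant RFP and density less affected; inactive = any of these conditions unmet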
DENV2 CPE: DENV2-induced cell death inhibition. DENV2-infected cells, cytopathic effect rescue, plate reader. CPE inhibition, % at 9.99 µM. actives 1.7% (n = 350,000); in the data active = CPE inhibition above about 20%, passing the limit was not always enough; inconclusive = no clear call, values can overlap the other calls; tested in BHK-21 cells
INS-1E GSIS act: primary screen for activators of insulin secretion dependent on glucose, INS-1E cells, GLuc reporter luminescence | INS-1E GLuc reporter insulin secretion, 2-3 h | AID 743287 | actives 0.61% (n = 370,000) | activation, % at 16.6 µM;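 active = lowest replicate activation of at least 40%, so every replicate reaches that level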
ERAP1 HTS inh: inhibitors of human ERAP1 aminopeptidase | Q9NZ08 | recombinant ERAP1, Leu-AMC fluorescence, 60 min | inhibition, % at 10.7 µM | actives 0.15% (n = 340,000);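 active = mean replicate inhibition of at least 30%, or all replicates individually reaching that 30% level; inactive = mean below 30% and not every replicate reaching it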
Each line names hits and unclear results; the compound was inactive in the other large screens; ! = not confirmed by another sample. Rows were chosen to be rich in hits. Some 3.2% of all compounds tested hit in one or more screens of this group.

CN(C)C(=O)C[C@@H]1C=C[C@@H](NS(=O)(=O)c2ccccc2)[C@H](CO)O1	none (no result: CaV13 FRET inh)
CCCC#Cc1ccc2c(c1)O[C@@H](CN(C)S(=O)(=O)c1cccc(F)c1)[C@H](C)CN([C@@H](C)CO)S2(=O)=O	DENV2 CPE 30 (no result: CaV13 FRET inh)
CC(=O)N(C1=C(Cl)C(=O)c2ccccc2C1=O)C1CCCCC1	ERAP1 HTS inh 68
CCNC(=O)C[C@H]1C=C[C@H](NC(=O)NC2CCCCC2)[C@@H](CO)O1	none (no result: CaV13 FRET inh)
Cc1noc(C)c1NC(=O)Nc1ccc2c(c1)C(=O)N([C@H](C)CO)C[C@@H](C)[C@H](CN(C)C(=O)NC1CCCCC1)O2	none (no result: CaV13 FRET inh)
COCC#Cc1cnc2c(c1)C(=O)N([C@@H](C)CO)C[C@H](C)[C@H](CN(C)C(=O)C1CCCCC1)O2	none (no result: CaV13 FRET inh)
O=C(O)c1cccc(Oc2ccc([N+](=O)[O-])cc2)c1	none (no result: PGC1a acetyl inh, Ecoli rRNA inh, DENV2 CPE, ERAP1 HTS inh)
CN1c2ccc(Br)cc2[C@H]2[C@H](CCN2C(=O)C2CCC2)[C@H]1CO	DENV2 CPE 105.0 (no result: CaV13 FRET inh)
O=C(NC(=S)NNC(=O)c1cnccn1)c1ccc(F)cc1	none
CS(=O)(=O)N1[C@@H]2CNC[C@H]1C2c1ccc(-c2ccccc2)cc1 (stereo partly specified)	DENV2 CPE 80 (no result: CaV13 FRET inh)
COc1ccccc1NC(=O)N1C[C@@H](O)COC[C@H]2O[C@H](CC(=O)NCc3ccccc3)CC[C@@H]21	none (no result: CaV13 FRET inh)
C[C@@H]1CCCCO[C@H](CN(C)Cc2ccc(Cl)c(Cl)c2)[C@H](C)CN([C@@H](C)CO)C(=O)c2cc(NS(=O)(=O)c3ccccc3)ccc2O1	DENV2 CPE 32 (no result: CaV13 FRET inh)
C=CCN1C=C2C(=O)C(C)(OC(=O)CCC(=O)OC)C(=O)C=C2C=C1C1CC1 (stereo unspecified)	DENV2 CPE 50
CCOc1ccc(CCNC(=O)COC(=O)c2cccnc2OCC)cc1OCC	INS-1E GSIS act 60.5 (no result: Ecoli rRNA inh, DENV2 CPE, ERAP1 HTS inh)
OC[C@@H]1[C@H](c2ccccc2)C2(CN(CC3CC3)C2)N1Cc1nccs1	none (no result: CaV13 FRET inh)
CC(OC(=O)c1ccc(Cl)c(S(=O)(=O)Nc2ccc(F)cc2)c1)C(=O)NC(N)=O (stereo unspecified)	Ecoli rRNA inh -26
Cc1ccc(S(=O)(=O)N[C@@H]2CC[C@H](CCNC(=O)c3ccccc3F)O[C@@H]2CO)cc1	none (no result: CaV13 FRET inh)
Fc1cccc(-c2ccc(C3[C@@H]4CN(Cc5ccccc5F)C[C@H]3N4)cc2)c1 (stereo partly specified)	INS-1E GSIS act 804.5! (no result: CaV13 FRET inh)
COc1cccc(OC)c1Nc1nc(C)nc2c1nnn2Cc1ccccc1Cl	DENV2 CPE 60
O=C(Nc1ccc2c(c1)OCCO2)c1ccc(NC(=O)C2CCCO2)cc1 (stereo unspecified)	CaV13 FRET inh 93.3 (no result: Ecoli rRNA inh, DENV2 CPE, INS-1E GSIS act, ERAP1 HTS inh)
C[C@H](CO)N1C[C@H](C)[C@@H](CN(C)C(=O)Nc2ccc(F)cc2)Oc2ncc(C#Cc3ccc(F)cc3)cc2C1=O	none (no result: CaV13 FRET inh)
COc1cccc(-c2ccc([C@@H]3[C@H]4CN(C(=O)c5ccc(F)cc5)CCCCN4[C@H]3CO)cc2)c1	none (no result: CaV13 FRET inh)
Cc1ccc(S(=O)(=O)N(C)C[C@H]2Oc3ncc(C#CC4(O)CCCC4)cc3C(=O)N([C@@H](C)CO)C[C@@H]2C)cc1	none (no result: CaV13 FRET inh)
C[C@@H]1ON(C)[C@H]2C[C@H]3c4[nH]c5c(-c6ccccc6)cccc5c4CCN3C[C@@H]12	Ecoli rRNA inh -26 (no result: PGC1a acetyl inh)
COc1ccc(-c2sc(Nc3ccccc3)n[n+]2-c2ccccc2)cc1Br	none (no result: DENV2 CPE)
C[C@H]1CN([C@@H](C)CO)S(=O)(=O)c2ccc(C#CC3CC3)cc2O[C@H]1CN(C)C(=O)c1ccncc1	none (no result: CaV13 FRET inh)
CC(=O)NC(c1cccs1)c1cc([N+](=O)[O-])c2cccnc2c1O (stereo unspecified)	DENV2 CPE 87 (no result: PGC1a acetyl inh)
